From PubChem BioAssay
KDM5B inh – KDM5B demethylase inhibition; KDM5B demethylase, FDH-coupled NADH fluorescence (FDH is formaldehyde dehydrogenase); Potency, µM (highest dose often 57.7 µM), hits mostly inhibitors; 220,000 tested, 2.6% active; AID 1347165; further: potency means the concentration at half of the fitted maximal effect; 0% is about no effect; nearly all actives have a fitted effect of over 70% in size
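Compound dilutions met 200 nM (final) KDM5BΔAP for 10 min at room temperature before substrate addition. The substrate mix held 12.5 µM H3K4me3 with cofactors 25 µM α-ketoglutarate and 50 µM Fe²⁺. NADH signal gain over 30 min defined activity.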
SNCA viab count – reduces viability of HEK-293 SNCA reporter cells; AID 1671193; 150,000 tested, 0.12% active; HEK-293-SNCA-luc viability, GF-AFC fluorescence, 24 h; Potency, µM (doses to about 57.1 µM), for inactives: at the highest dose activity change, negative = cytotoxicity, hits mostly cytotoxic;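 further: potency means the concentration at half of the fitted maximal effect; 0% = DMSO-treated cells and -100% = medium-only wells without cells; nearly all actives have a fitted effect of over 30% in size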
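Cytotoxicity counterscreen: after 24 h compound treatment of genome-edited SNCA-luciferase HEK-293 cells, live-cell protease substrate GF-AFC read by fluorescence after 30 min; activity scaled between DMSO (0%) and medium-only (-100%), curves Hill-fitted.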
IP6K1 inh – IP6K1 kinase inhibition; AID 1645851; 140,000 tested, 0.81% active; activity change, % (series mostly up to about 58 µM); Q92551; IP6K1 kinase, ADP-Glo luminescence, 2 h; hits give low values; in the data active means activity change below about -25%; further: on the % scale 0 is the no-effect control and ±100 the full control effect
Target sequence (Q92551 whole entry, looked up): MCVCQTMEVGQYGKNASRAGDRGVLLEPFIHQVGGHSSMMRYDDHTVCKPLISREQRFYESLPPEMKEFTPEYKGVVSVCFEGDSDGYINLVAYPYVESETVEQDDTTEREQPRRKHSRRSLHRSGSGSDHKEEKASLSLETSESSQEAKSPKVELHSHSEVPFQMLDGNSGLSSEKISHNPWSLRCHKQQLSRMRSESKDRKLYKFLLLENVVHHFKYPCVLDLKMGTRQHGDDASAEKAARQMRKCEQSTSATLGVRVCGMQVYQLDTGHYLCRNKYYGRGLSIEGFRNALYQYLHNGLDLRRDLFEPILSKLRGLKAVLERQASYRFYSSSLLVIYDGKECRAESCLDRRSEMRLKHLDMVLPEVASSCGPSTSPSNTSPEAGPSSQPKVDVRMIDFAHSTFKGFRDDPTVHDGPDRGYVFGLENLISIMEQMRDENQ
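ADP-Glo luminescence measures ADP made by human IP6K1 during a 2 h RT reaction with ATP/IP6 (mix at 1.3 mM/130 uM); top library doses 57.5 and 19.1 uM final.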
SNCA expr inh – reduces expression of the alpha-synuclein gene. HEK-293 SNCA-luciferase knock-in, luminescence, 24 h. Potency, µM (titrated, usually from 57.2 µM), for the others: top-dose activity change, negative = inhibition, usual class: inhibitors. 140,000 tested, 0.17% active;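 further: potency means the concentration at half of the fitted maximal effect; plate controls were DMSO cells for no effect and cell-free wells for full effect; nearly all actives have a fitted effect of over 45% in size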
* hit, by the source's call; ! = not confirmed by another sample; [ ] = another dose, or the depositor's remark. Sampled rows, rich in hits. Any-hit rate of the full collection: about 2.9%. Unless noted, the call rests on the fitted dose curve; in most records, active means well fitted curve in the direction sought with a large enough effect; inconclusive means small, poorly fitted or top-dose-only effect, or another doubt; inactive means no such curve, though single readings can be large; an effect the other way counts as inactive or inconclusive.

What do the screens show for `COc1cccc(-c2cc(C(=O)NCc3c(C)cc(C)[nH]c3=O)c3c(c2)N(C(C)C)CCO3)c1OC`?
KDM5B inh: 28µM*; SNCA viab count: -7%; IP6K1 inh: -18; SNCA expr inh: -21%

How did Cc1cc(N2CCN(S(=O)(=O)c3ccc(Br)cc3Cl)CC2)nc(C(C)C)n1 do in these assays?
KDM5B inh: inactive

Results for CC1=C[C@@H](CNC(=O)c2ccccc2)[C@H](C(C)C)C[C@H]1Cc1nc2ccccc2n1C ?
KDM5B inh: inactive; SNCA viab count: 11µM*; IP6K1 inh: 8; SNCA expr inh: inconclusive

How did COCCN(Cc1ccccn1)Cc1cc(=O)c2cc(C)cc(C)c2[nH]1 do in these assays?
KDM5B inh: 28µM*; SNCA viab count: -4%; IP6K1 inh: -3; SNCA expr inh: 2%

What do the screens show for `CCCCCCNC(=O)Cc1csc2nc(C)c(-c3cc(C)n(-c4cccc(C)c4)n3)c(=O)n12`?
KDM5B inh: inconclusive; SNCA viab count: -15%; IP6K1 inh: 0; SNCA expr inh: -7%

Results for COc1ccc(-c2ccnc(N[C@H]3CO[C@H]4[C@@H]3OC[C@@H]4NC(=O)CCCC(=O)O)n2)cc1 ?
KDM5B inh: 32µM*; SNCA viab count: -1%; IP6K1 inh: -3; SNCA expr inh: -12%

How did O=C(COc1ccc(F)cc1)NCC1Cn2cccc2CN1Cc1ccccc1 (centres undefined) do in these assays?
KDM5B inh: 25µM*; SNCA viab count: -4%; IP6K1 inh: -1; SNCA expr inh: 0%

Results for Cc1cccc(NC(c2cccc(Cl)c2)c2ccc3cccnc3c2O)n1 (centres undefined) ?
KDM5B inh: inconclusive; SNCA viab count: -4%; IP6K1 inh: 0; SNCA expr inh: 8.9µM*

How did CN(C)C[C@@H]1CN(c2ncccn2)C[C@H]1NC(=O)c1cccc(F)c1 do in these assays?
KDM5B inh: 20µM*; SNCA viab count: inconclusive; IP6K1 inh: 4; SNCA expr inh: -9%

What do the screens show for `C[C@@H]1C(=O)O[C@H]2[C@H]1CC[C@@]1(C)Cc3sc(NC(=O)c4ccc(N(C)C)cc4)nc3[C@@H](C)[C@H]21`?
KDM5B inh: 28µM*; SNCA viab count: 0%; IP6K1 inh: 22; SNCA expr inh: 17%

Results for O=C1NC2(CCN(C(=O)OCc3ccccc3)C2)N=C1c1ccccn1 (centres undefined) ?
KDM5B inh: 25µM*; SNCA viab count: 7%; IP6K1 inh: 3; SNCA expr inh: -3%

How did Cc1ccccc1-c1cc(C(=O)N2CCC3(CC2)CC(O)CCO3)[nH]n1 (centres undefined) do in these assays?
KDM5B inh: inactive; SNCA viab count: 12%; IP6K1 inh: 13; SNCA expr inh: -1%

How did CCn1c(CO)nnc1C1CC(NC(=O)c2cnn3cc(C)cnc23)C1 (centres undefined) do in these assays?
KDM5B inh: 28µM*!; SNCA viab count: -1%; IP6K1 inh: 13; SNCA expr inh: 48%

How did O=C(c1cc[nH]c(=O)c1)N1C[C@@H](CO)[C@H](c2ccccn2)C1 do in these assays?
KDM5B inh: 22µM*; SNCA viab count: 3%; IP6K1 inh: 0; SNCA expr inh: -12%

What do the screens show for `Cc1cccc(CNc2ncncc2-c2ccc(C(=O)N(C)C)cc2)c1`?
SNCA viab count: 7%; SNCA expr inh: -3%

How did CCc1noc(-c2cccn3c(CNC(=O)c4ccc(OC)c(F)c4)nnc23)n1 do in these assays?
KDM5B inh: inconclusive; SNCA viab count: 2%; IP6K1 inh: 26; SNCA expr inh: -20%

What do the screens show for `COc1ccc(C(=O)Nc2ccc(-c3noc([C@@H]4CCCN4Cc4ccc(OC(F)(F)F)cc4)n3)cn2)cc1`?
KDM5B inh: inconclusive; SNCA viab count: -7%; IP6K1 inh: -2; SNCA expr inh: -12%

What do the screens show for `COc1cccc(CC(=O)NC(C)C(=O)N2CCN(c3ccccn3)CC2)c1` (centres undefined)?
KDM5B inh: 25µM*; SNCA viab count: 7%; IP6K1 inh: 30; SNCA expr inh: 2%

What do the screens show for `CCc1ccc(C(=O)N2CCCN(c3nnc4ccccn34)CC2)cc1`?
KDM5B inh: 25µM*; SNCA viab count: inconclusive; IP6K1 inh: 7; SNCA expr inh: inconclusive

What do the screens show for `COc1ccc(Cl)cc1-c1cc2c(cn1)CN(Cc1cccnc1)CCN2`?
KDM5B inh: 32µM*; SNCA viab count: 0%[87.6 µM]; IP6K1 inh: -14; SNCA expr inh: 64%[87.6 µM]

Results for COc1ccc(-c2cc(C(=O)NCc3cc(C)on3)c3c(c2)N(C)CCO3)cc1OC ?
KDM5B inh: 35µM*; SNCA viab count: -12%[87.6 µM]; IP6K1 inh: -22; SNCA expr inh: 10%[87.6 µM]

What do the screens show for `Cc1cn2nc(C(=O)Nc3ccc(C(F)(F)F)cc3)cc2c(N2CCSCC2)n1`?
KDM5B inh: 28µM*; SNCA viab count: -4%; IP6K1 inh: -12; SNCA expr inh: -9%

How did CCOc1ccc(NS(=O)(=O)c2ccc3nc(-c4ccccc4)[nH]c3c2)cc1 do in these assays?
KDM5B inh: inactive; SNCA viab count: -3%; IP6K1 inh: -22; SNCA expr inh: -21%

Results for O=C1CCCCN1CCNc1ccc(-c2nc(-c3ccccc3F)no2)cn1 ?
KDM5B inh: 32µM*; SNCA viab count: inconclusive; IP6K1 inh: 10; SNCA expr inh: -12%

Results for COc1ccc(-c2cc3c(=O)n(CCNC(=O)c4ccsc4)ccn3n2)cc1 ?
KDM5B inh: 22µM*; SNCA viab count: -11%; IP6K1 inh: -5; SNCA expr inh: 16%

How did COc1ccc(C2CC(=O)N(CC(=O)Nc3cccc(C)c3C)c3ccccc3S2)cc1OC (centres undefined) do in these assays?
KDM5B inh: inactive; SNCA viab count: -11%; IP6K1 inh: -9; SNCA expr inh: inconclusive

How did CCN(CCn1cccn1)C(=O)c1ccc2nc(-c3ccc(F)cc3)cn2c1 do in these assays?
KDM5B inh: 25µM*; SNCA viab count: 0%; IP6K1 inh: 1; SNCA expr inh: 1%

How did O=[S+]([O-])(NCC1CN(Cc2cccc(Cl)c2)CC12CN(c1ccccc1)C2)c1ccccc1 (centres undefined) do in these assays?
KDM5B inh: inconclusive; SNCA viab count: -14%; IP6K1 inh: 7; SNCA expr inh: inconclusive

Results for O=C(Nc1c(C(=O)N2CCOCC2)cnn1-c1ccccc1)c1ccc([N+](=O)[O-])cc1 ?
KDM5B inh: inactive

Results for O=C1NC2(CCCN(C(=O)c3ccccn3)C2)Oc2ccccc21 (centres undefined) ?
KDM5B inh: inactive; SNCA viab count: 1%[87.6 µM]; IP6K1 inh: 34; SNCA expr inh: 39%[87.6 µM]

How did Cc1ccc(S(=O)(=O)c2nc(-c3cccc(C)c3)oc2N2CCN(c3ccccc3)CC2)cc1 do in these assays?
KDM5B inh: inactive; SNCA viab count: 18%; IP6K1 inh: 4; SNCA expr inh: -12%

How did Cc1c(-c2ccccc2)oc2c(C(=O)OC(C)C(=O)Nc3ccccc3)cccc2c1=O (centres undefined) do in these assays?
KDM5B inh: inactive

How did CCC(=O)N1CCC(O)(c2ccccc2)[C@H](N2CCCC2)C1 (some centres undefined) do in these assays?
KDM5B inh: inconclusive; SNCA viab count: -4%; IP6K1 inh: 18; SNCA expr inh: 32%
